In PubChem BioAssay AID1159580 (chemical genetic matrix, 2015):
Among all 5,500 compounds or so, about 2,000 (36%) were called active. Another 18% or so got no clear call; they are omitted. No stated cut-off is given here; in the data, active means normalized growth mostly below about 0.91 (no sharp cut-off); inconclusive means no clear call, values can overlap the other calls; inactive means mostly above about 0.92. Some of the results follow.

Assay: chemical genetic growth profiling, strain panel (AID 1159580);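 further: tested at 20 µM; growth read once vehicle control cultures reached saturation at 30 °C; 1 = growth at the plate median or of vehicle wells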
Settings: S. cerevisiae deletion strains, growth OD
[1] = locus YAL013W, strain DEP1, stronger effect = lower value
[2] = locus YDL101C, strain DUN1, stronger effect = lower value
[3] = locus YDR150W, strain NUM1, stronger effect = lower value
[4] = locus YGR078C, strain PAC10, stronger effect = lower value
[5] = locus YHR030C, strain SLT2, stronger effect = lower value
[6] = locus YMR307W, strain GAS1, stronger effect = lower value
[7] = locus YPL241C, strain CIN2, stronger effect = lower value

Measured: normalized growth

COC(=O)c1cc([N+](=O)[O-])ccc1NC(C)=O
inactive: [1] 0.986 | locus YBR229C, strain ROT2, stronger effect = lower value 1 | locus YCL061C, strain MRC1, stronger effect = lower value 0.997 | [2] 1.01 | locus YDL134C, strain PPH21, stronger effect = lower value 1.01 | [3] 0.989 | locus YEL061C, strain CIN8, stronger effect = lower value 0.989 | [4] 1 | locus YGR229C, strain SMI1, stronger effect = lower value 1 | [5] 0.929 | locus YHR087W, strain rtc3, stronger effect = lower value 1.02 | locus YJL187C, strain SWE1, stronger effect = lower value 0.998 | locus YJR043C, strain POL32, stronger effect = lower value 0.994 | locus YJR075W, strain HOC1, stronger effect = lower value 1.03 | locus YKL190W, strain CNB1, stronger effect = lower value 0.995 | locus YLR039C, strain RIC1, stronger effect = lower value 1.05 | locus YLR058C, strain SHM2 (second series), stronger effect = lower value 0.996 | locus YLR085C, strain ARP6, stronger effect = lower value 0.977 | locus YLR262C, strain YPT6, stronger effect = lower value 1.03 | locus YML094W, strain GIM5, stronger effect = lower value 1.02 | locus YMR219W, strain ESC1, stronger effect = lower value 0.999 | locus YMR263W, strain SAP30, stronger effect = lower value 0.979 | [6] 0.998 | locus YNL128W, strain TEP1, stronger effect = lower value 1.01 | locus YNL153C, strain GIM3, stronger effect = lower value 0.986 | locus YNL298W, strain CLA4 (second series), stronger effect = lower value 0.958 | locus YNL322C, strain KRE1, stronger effect = lower value 1.01 | locus YNR030W, strain Alg12, stronger effect = lower value 1 | locus YPL055C, strain LGE1, stronger effect = lower value 0.983 | [7] 1.03 | locus YPR135W, strain CTF4, stronger effect = lower value 0.992

O=[N+]([O-])c1ccc2nc(N3CCNCC3)ccc2c1
inactive: [1] 0.999 | locus YAL040C, strain CLN3, stronger effect = lower value 0.985 | locus YCL061C, strain MRC1 (second series), stronger effect = lower value 0.995 | [3] 0.994 | locus YDR363W, strain ESC2, stronger effect = lower value 1.04 | locus YER002W, strain NOP16, stronger effect = lower value 1.01 | [4] 1 | [6] 1 | locus YNL175C, strain NOP13, stronger effect = lower value 1 | locus YNL197C, strain WHI3, stronger effect = lower value 1 | locus YNL224C, strain SQS1, stronger effect = lower value 1.01 | locus YOR083W, strain WHI5 (second series), stronger effect = lower value 1.01 | [7] 1.01

CC(=O)Nc1ccc([N+](=O)[O-])cc1[N+](=O)[O-]
inactive: locus YBL105C, strain PKC1, stronger effect = lower value 0.925 | locus YBR135W, strain CKS1, stronger effect = lower value 0.911 | locus YBR136W, strain MEC1, stronger effect = lower value 0.922 | locus YBR160W, strain CDC28, stronger effect = lower value 0.918 | locus YDL017W, strain CDC7, stronger effect = lower value 0.927 | locus YDL028C, strain MPS1, stronger effect = lower value 0.924 | locus YDL108W, strain KIN28, stronger effect = lower value 0.912 | locus YDR052C, strain DBF4, stronger effect = lower value 0.931 | locus YDR226W, strain ADK1, stronger effect = lower value 0.911 | locus YFL009W, strain cdc4, stronger effect = lower value 0.899 | locus YFR003C, strain YPI1, stronger effect = lower value 0.926 | locus YFR028C, strain CDC14, stronger effect = lower value 0.9 | locus YIL147C, strain SLN1, stronger effect = lower value 0.927 | locus YJL128C, strain PBS2, stronger effect = lower value 0.878 | locus YJR016C, strain ILV3, stronger effect = lower value 0.924 | locus YNL006W, strain LST8, stronger effect = lower value 0.927 | locus YNL207W, strain RIO2, stronger effect = lower value 0.909 | locus YOR329C, strain SCD5, stronger effect = lower value 0.929 | locus YPL209C, strain IPL1, stronger effect = lower value 0.915 | locus YPR025C, strain CCL1, stronger effect = lower value 0.92 | locus YPR106W, strain ISR1, stronger effect = lower value 0.926 | locus YPR111W, strain DBF20, stronger effect = lower value 0.902 | strain NNK1, stronger effect = lower value 0.931
active: locus YAR019C, strain CDC15, stronger effect = lower value 0.619 | [2] 0.671 | locus YDL132W, strain cdc53, stronger effect = lower value 0.838 | locus YDL214C, strain PRR2, stronger effect = lower value 0.165 | locus YDR054C, strain cdc34, stronger effect = lower value 0.625 | locus YDR477W, strain SNF1, stronger effect = lower value 0.188 | locus YER123W, strain YCK3, stronger effect = lower value 0.114 | locus YER133W, strain GLC7, stronger effect = lower value 0.131 | locus YFL029C, strain CAK1, stronger effect = lower value 0.605 | locus YFR019W, strain FAB1, stronger effect = lower value 0.27 | locus YGR040W, strain KSS1, stronger effect = lower value 0.206 | locus YGR052W, strain FMP48, stronger effect = lower value 0.175 | locus YGR092W, strain DBF2, stronger effect = lower value 0.349 | [5] 0.123 | locus YHR079C, strain IRE1, stronger effect = lower value 0.388 | locus YHR082C, strain KSP1, stronger effect = lower value 0.205 | locus YHR205W, strain SCH9, stronger effect = lower value 0.0559 | locus YJL095W, strain BCK1, stronger effect = lower value 0.174 | locus YJL157C, strain FAR1, stronger effect = lower value 0.307 | locus YJR066W, strain TOR1 (second series), stronger effect = lower value 0.145 | locus YJR066W, strain TOR1, stronger effect = lower value 0.152 | locus YKL048C, strain ELM1, stronger effect = lower value 0.707 | locus YKL067W, strain YNK1, stronger effect = lower value 0.284 | locus YKL101W, strain HSL1, stronger effect = lower value 0.534 | locus YKL193C, strain SDS22, stronger effect = lower value 0.753 | locus YKL203C, strain TOR2, stronger effect = lower value 0.213 | locus YLR113W, strain HOG1, stronger effect = lower value 0.153 | locus YLR133W, strain CKI1, stronger effect = lower value 0.438 | locus YLR403W, strain SFP1, stronger effect = lower value 0.21 | locus YML070W, strain DAK1, stronger effect = lower value 0.202 | locus YMR205C, strain PFK2 (second series), stronger effect = lower value 0.511 | locus YMR277W, strain FCP1, stronger effect = lower value 0.668 | locus YNL020C, strain ARK1, stronger effect = lower value 0.558 | locus YNL161W, strain CBK1, stronger effect = lower value 0.722 | locus YNL183C, strain NPR1, stronger effect = lower value 0.105 | locus YNL222W, strain SSU72, stronger effect = lower value 0.711 | locus YNL307C, strain MCK1 (second series), stronger effect = lower value 0.241 | locus YOL078W, strain AVO1, stronger effect = lower value 0.679 | locus YOL136C, strain PFK27, stronger effect = lower value 0.227 | locus YOR061W, strain CKA2, stronger effect = lower value 0.587 | locus YOR119C, strain RIO1, stronger effect = lower value 0.196 | locus YOR231W, strain MKK1, stronger effect = lower value 0.396 | locus YPL031C, strain PHO85, stronger effect = lower value 0.213 | locus YPL153C, strain RAD53, stronger effect = lower value 0.271 | locus YPL204W, strain HRR25, stronger effect = lower value 0.276 | locus YPL256C, strain CLN2, stronger effect = lower value 0.164 | strain TSCII, stronger effect = lower value 0.587
